USP2a block = blocks human ubiquitin-specific protease USP2a. O75604. USP2 core, Ub-CHOP2 coupled fluorogenic reporter, 485/531. Potency, µM (series often up to 38.3 µM), for the others: top-dose activity change, negative = inhibition, actives largely listed as inhibitors. actives 0.01% (n = 330,000);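 note: potency is the fitted concentration of half-maximal effect; plate controls were DMSO wells for no effect and full inhibition by NEM control for full effect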
Target sequence (O75604 whole entry, looked up): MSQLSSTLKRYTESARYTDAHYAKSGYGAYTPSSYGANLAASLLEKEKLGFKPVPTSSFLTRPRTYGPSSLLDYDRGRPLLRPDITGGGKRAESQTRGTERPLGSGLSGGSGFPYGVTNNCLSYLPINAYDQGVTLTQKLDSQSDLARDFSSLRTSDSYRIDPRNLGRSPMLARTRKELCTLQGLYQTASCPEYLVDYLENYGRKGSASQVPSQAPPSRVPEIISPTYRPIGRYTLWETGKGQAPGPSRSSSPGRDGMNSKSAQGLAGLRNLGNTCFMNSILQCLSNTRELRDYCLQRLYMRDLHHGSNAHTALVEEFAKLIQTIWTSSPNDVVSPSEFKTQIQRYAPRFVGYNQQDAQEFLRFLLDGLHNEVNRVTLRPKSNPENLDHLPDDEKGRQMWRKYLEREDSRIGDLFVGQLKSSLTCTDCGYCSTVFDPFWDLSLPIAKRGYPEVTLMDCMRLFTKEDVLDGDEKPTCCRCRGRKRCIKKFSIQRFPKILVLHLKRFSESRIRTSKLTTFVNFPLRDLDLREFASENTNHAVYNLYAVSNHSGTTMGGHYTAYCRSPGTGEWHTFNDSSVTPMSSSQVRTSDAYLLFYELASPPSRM
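Deubiquitinase activity read as fluorescence (485/531 nm) after Ub-CHOP2 cleavage activates the enterokinase reporter on its substrate; USP2 core 10nM, Ub-CHOP2 and substrate 25nM each, 30min compound preincubation then 60min RT; data normalized to NEM, curves fitted.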
D1 antag = antagonists of human D1 dopamine receptor. P21728. HEK293 TREx D1 cells, calcium flux, dopamine EC80; hits give low values. activity change, negative = inhibition, % at 10 µM. actives 3.2% (n = 360,000). AID 504652; in the data active = activity change below about -30%; note: % is set by controls: 0 for no effect and ±100 for the full control effect
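Using tetracycline-induced force-coupled D1 Hek293 cells and a calcium dye, signals were followed for 180 s after compound, then for 180 s after EC80 dopamine, to detect inhibitors.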
D1 ag = agonists of human D1 dopamine receptor. HEK293 T-REx D1 cells, calcium flux, agonist mode. actives 1% (n = 360,000). P21728. activation, % at 2 µM; in the data active = activation above about 30%; note: 0% is about no effect
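Agonism was scored from calcium flux recorded over 180 s (1 read/s) after pintool compound addition, following a 10-cycle baseline. Cells were inducible force-coupled HEK293 TREx D1, plated overnight at 30 C and loaded with no-wash calcium dye.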
GALK inhibitor = blocks human galactokinase activity; P51570; Purified GALK, Kinase-Glo residual ATP luminescence; Potency, µM (highest dose often 57.5 µM), for the others: at the highest dose activity change, negative = inhibition, hits mostly inhibitors; actives 0.007% (n = 270,000); AID 1868; note: potency is the fitted concentration of half-maximal effect; % is set by controls: 0 for no effect and ±100 for the full control effect
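5 nM enzyme, 35 uM ATP, 100 uM galactose, 20 mM HEPES pH8.0, 5 mM MgCl2; 1 h RT; residual ATP by Kinase-Glo Plus luminescence, qHTS format.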
D1 PAM = human D1 dopamine receptor positive modulation. P21728. potentiation, % at 10 µM. HEK293 TREx D1 cells, calcium flux, dopamine EC20 potentiation. actives 0.036% (n = 360,000); in the data active = potentiation above about 30%; note: 0% is about no effect
Eya2 inh = Eya2 (human) phosphatase inhibition; O00167; recombinant Eya2, OMFP fluorescence dephosphorylation (OMFP is methylfluorescein phosphate); Potency, µM (top dose mostly 76.9 µM), for the others: at the highest dose activity, negative = inhibition, hits mostly inhibitors; actives 0.006% (n = 330,000); note: potency is the fitted concentration of half-maximal effect; % is set by controls: 0 for no effect and ±100 for the full control effect
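Eya2 protein (added as 0.2 uM solution) was preincubated with compound for 10 min at ambient temperature in 50 mM HEPES pH 7.5, 50 mM NaCl, 5 uM MgCl2, 0.05% BSA, 1 mM DTT. OMFP (added at 50 uM) then reacted 10 min; fluorescence read at 485/525 nm.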
Active calls of the source: *; ? = inconclusive; / = not tested or not shown. Shown are actives, neighbours in structure and some others; about 3.9% of the full set was active somewhere. Unless noted, calls come from the whole dose curve; as a rule, active = well fitted inhibition curve with a large enough effect; inconclusive = small, poorly fitted or top-dose-only effect, or effect the other way; inactive = flat fitted curve, though single readings scatter.

SMILES	USP2a block	D1 antag	D1 ag	GALK inhibitor	D1 PAM	Eya2 inh
CCC(CC)C(=O)Nc1c(C(=O)N2CCN(c3ccccc3F)CC2)oc2ccccc12	/	-15	-1	/	-1	/
COc1ccc(-c2nc(CSc3nc4ncccc4[nH]3)c(C)o2)cc1OC	/	-2	0	/	-2	/
CCOC(=O)c1cc(CC)sc1NC(=O)CN1CCN(C(=O)c2ccco2)CC1	3%	-27	109*	-5%	-8	-3%
COc1ccccc1CNc1nc2nc(C)c(Cl)c(C)n2n1	/	2	-2	/	0	/
CCc1nc2sc3c(c2c(=O)n1CCO)CCC3	-1%	-44*	0	-2%	0	2%
CCN(CC)CCNc1cc(C)c(C#N)c2nc3ccccc3n12	5%	-4	2	-6%	-4	2%
Cc1cc(/C=C2\SC(=O)N(C)C2=O)c(C)n1-c1ccc(O)cc1	0%	-3	8	0%	-4	-2%
COc1ccc(CNC(=O)CSCc2cnn(-c3ccccc3)c2-n2cccc2)cc1OC	/	-34*	43*	/	-4	/
Cc1nn(C(=O)c2cccc([N+](=O)[O-])c2C)c(C)c1S(=O)(=O)N1CCOCC1	/	-1	4	/	-2	/
Cc1ccc(-c2noc(CCC(=O)NCCCN3CCN(c4cccc(Cl)c4)CC3)n2)cc1	-2%	-73*	82*	9%	-9	0%
CC(C)Cn1cc(C(=O)NCCCN2CCCC2=O)c2c3ccccc3n(C)c2c1=O	-1%	-30*	-1	-1%	2	4%
CC(C)CN(CCCNC(=O)CN1N=C(c2ccccc2)CCC1=O)CC(C)C	/	-3	-5	/	-2	/
COc1ccccc1CC(=O)Nc1cccc(S(=O)(=O)N2CCOCC2)c1	0%	-21	2	0%	-2	4%
CCN1C(=S)SC(=O)C1=C1C=C(C)N(Cc2ccco2)C(C)=C1	-6%	-9	171*	-1%	5	?
Cc1ccc(N=CC2=C(O)CC(c3ccco3)CC2=O)cc1 (configuration not stated)	5%	-38*	3	-1%	3	8%
O=C(CCCCCCN1C(=O)c2ccccc2C1=O)N1CCC(c2ccccc2)C1 (configuration not stated)	1%	-44*	23	1%	-11	-9%
COc1ccccc1CC(=O)N(Cc1ccccc1)c1cccc(C)c1	1%	-31*	1	-2%	3	-12%
COc1cc(C2c3c(n[nH]c3C)C(=O)N2c2ccc(C)cc2)ccc1O (configuration not stated)	-1%	2	0	1%	-2	-24%
CCCCC(CC)CNC(=O)CCCc1nnc2n(CCC)c(=O)c3sccc3n12 (configuration not stated)	/	-5	4	/	1	/
Cc1cc(NC(=O)CSc2nnc(-c3ccccc3)c(-c3ccccc3)n2)no1	1%	-78*	1	-2%	-4	4%
Cc1cc(C(=O)N/N=C/c2ccc(-c3cccc(Cl)c3)o2)n[nH]1	1%	19	66*	/	0	-9%
Cc1c(C2(O)CCCCC2)[nH]c2cc(C(F)(F)F)ccc12	-3%	/	/	/	/	6%
Cc1nnc(SCC(=O)NC2CC2)s1	3%	-48*	1	-5%	-1	-4%
O=C(Cc1csc(NC(=O)Nc2cccc(Cl)c2)n1)NCc1ccccn1	0%	-31*	7	/	-5	-4%
O=C(CCNS(=O)(=O)c1ccc2c(c1)CCN2C(=O)C1CC1)N1CCN(c2ccc(F)cc2)CC1	/	-37*	8	/	-6	/
SMILES	USP2a block	D1 antag	D1 ag	GALK inhibitor	D1 PAM	Eya2 inh
Cc1ccc(C(=O)N/N=C/c2ccc(-c3cccc(Cl)c3)o2)cn1	3%	5	4	-5%	-9	-12%
O=C(NCCc1csc(-c2ccc(Cl)cc2)n1)c1cccs1	/	-25	3	/	-4	/
COc1cccc(-c2csc(N3CCN(C(=S)Nc4ccccc4)CC3)n2)c1	-1%	-8	-1	3%	-3	-17%
CCN(CC)c1ccc(/C=C2\SC(=O)N(C(C)C)C2=O)o1	22%	-17	51*	-4%	-5	20%
CN1CCN(C(=O)C2(NC(=O)Nc3cccc(F)c3)CCCCC2)CC1	4%	-30*	3	1%	-4	7%
CC(C(=O)NCc1ccccc1)n1ccc2cc(S(=O)(=O)N3CCCC3)ccc21 (configuration not stated)	/	-14	5	/	-2	/
CCN(CC)CCNC(=O)c1cc2cc3ccc(OC)cc3nc2o1	3%	-35*	1	2%	9	-3%
CCOc1ccc(CCNC(=O)CN2C(=O)CCSc3ccccc32)cc1	-1%	0	0	9%	4	-11%
O=C(CSc1nc(-c2cccc(Cl)c2)nc2cc(=O)[nH]n12)Nc1ccccc1	/	4	0	/	0	/
Cc1ccc(Cl)cc1NC(=O)CCn1c(=O)c2cccn2c2cccnc21	/	-3	2	/	-2	/
Nc1c(-c2n[nH]c(=S)n2-c2ccc(Cl)cc2Cl)cnn1-c1ccccc1	0%	18	27	1%	5	-1%
Cc1onc(-c2ccccc2)c1C(=O)N1CCCC1	-1%	-37*	3	-6%	-10	-1%
CCOC(=O)CSC1=Nc2ccccc2C2=NC(CCC(=O)NCc3ccc(OC)cc3)C(=O)N12 (configuration not stated)	/	-20	1	/	1	/
CC1CCN(c2ccc3nnc(CCC(=O)Nc4ccc(F)c(F)c4)n3n2)CC1	0%	-30*	1	1%	-8	-2%
CN1C(=O)NC(c2ccc(C(F)(F)F)cc2)C2=C1CC(C)(C)CC2=O (configuration not stated)	3%	8	32*	-8%	-1	-3%
Cc1c(Cl)cccc1NC(=O)Cn1c(=O)nc(-c2ccccc2)c2ccccc21	/	-4	7	/	0	/
CCCCCOc1ccc(C(=O)NCC2(c3ccccc3)CCOCC2)cc1	3%	-12	25	-1%	-7	-13%
C=CCc1c(C)nc2c(-c3ccccc3)cnn2c1N1CCOCC1	7%	-32*	1	9%	-8	10%
Cc1cc(S(=O)(=O)Nc2cc3c(cc2NCc2ccccc2)n(C)c(=O)n3C)ccc1F	/	6	0	/	-1	/
Cc1ccc(Cn2c(SCc3ccc(C(=O)NC4CCCC4)cc3)nc3ccncc32)cc1	/	-37*	8	/	-5	/

Screening data as filed in PubChem.
